# Rows were chosen to be rich in hits. Some 21% of all compounds tested hit in one or more screens of this group.
# Pf growth 48h – inhibits P. falciparum growth in the first generation, 48 h; AID 504832; Potency, µM (top dose mostly 28.7 µM), for inactives: top-dose activity change, negative = inhibition, actives largely listed as inhibitors; actives 5.9% (n = 310,000); P. falciparum luciferase growth in erythrocytes, 48 h; further: potency means the concentration at half of the fitted maximal effect; on the % scale 0 is the no-effect control and ±100 the full control effect
#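 Growth was read as firefly luciferase luminescence after a 48 h, 37 C, 5% CO2 exposure of compounds to reporter-bearing P. falciparum cultures (0.1% parasitemia, 2% hematocrit final) in Albumax-supplemented RPMI 1640.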
# Cycloheximide cs – affects cycloheximide protein synthesis inhibition readout, counter-screen. max response, %. cell reporter, cycloheximide protein synthesis inhibition counterscreen. actives 12% (n = 300,000); in the data active means max response mostly above about 13%, no sharp cut-off; inactive means mostly below about 14%; further: read at 38.3 µM for the half of the compounds with a filed dose; 0% is about no effect
# NS1 inh – blocks influenza NS1 protein function; actives 0.4% (n = 270,000); AID 2326; Potency, µM (titrated, usually from 46.1 µM), inactives show at the highest dose activity, positive = more growth; calls by dose curve; further: potency means the concentration at half of the fitted maximal effect; actives are rising curves; nearly all actives have a fitted effect of over 50% in size
#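 OD600 was taken as the measure of yeast growth restored by compound in an NS1-expressing S. cerevisiae strain. Cells had been washed out of glucose medium and diluted 1:100 into galactose -URA medium, pH 6.0.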
# Pf growth 96h – inhibits malaria parasite growth, 96 h; P. falciparum luciferase reporter growth, 96 h; Potency, µM (highest dose often 28.7 µM), for inactives: at the highest dose activity change, negative = inhibition, usual class: inhibitors; actives 6.9% (n = 320,000); AID 504834; further: potency means the concentration at half of the fitted maximal effect; on the % scale 0 is the no-effect control and ±100 the full control effect
#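 Delayed-death screen, second-generation endpoint: infected erythrocytes, 2% hematocrit, 0.05% parasitemia final; 96 hours at 37 C, 5% CO2; luciferase detection reagent; luminescence decrease equals reduced growth.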
# Shiga inhibitor – Shiga toxin inhibition | Vero cells, Shiga toxin protein synthesis inhibition reporter | actives 9.2% (n = 290,000) | inhibition, % at 38.7 µM; in the data active means inhibition mostly above about 28%, no sharp cut-off; inactive means mostly below about 43%; further: 0% is about no effect
# * = called active by the depositor; ? = inconclusive; . = not tested or not shown; [ ] = remark or other dose. Unless noted, the call rests on the fitted dose curve; in most records, active means well fitted inhibition curve with a large enough effect; inconclusive means small, poorly fitted or top-dose-only effect, or another doubt; inactive means no such curve, though single readings can be large or run the other way.
SMILES,Pf growth 48h,Cycloheximide cs,NS1 inh,Pf growth 96h,Shiga inhibitor
Cc1cccc(Cl)c1OCCCn1ccnc1,?,-2,6%,-15%,-4
CCC(C(=O)N1CCOCC1)n1nc(C)c2sc3ccccc3c2c1=O (stereo not given),-10%,-6,16%,20%,-10
O=C(CCC(=O)N1CCOCC1)c1ccc(F)cc1,81%,24*,.,16%,55*
CCc1ccc(NC(=S)N(Cc2cccc(Br)c2)CC2CCC(C(=O)O)CC2)cc1 (stereo not given),-10%,21,.,18%,33
COc1ccccc1C(=O)C1CCCN(C(=O)Nc2ccccc2F)C1 (stereo not given),93%,28*,-8%,?,73*
COc1ccc(/C=C/C(=O)NCC2COc3ccccc3O2)c(OC)c1 (stereo not given),-5%,20*,14%,?,46*
Cc1ccc(CCC(=O)Nc2ccc(Cl)cc2)o1,24%,18*,-34%,?,.
COCCOC(=O)C1=C(C)N(c2ccccc2)C(=O)NC1c1cccc([N+](=O)[O-])c1 (stereo not given),?,-5,4%,-52%,-7
Cn1ccc2cc(S(=O)(=O)N3CCN(S(=O)(=O)c4c(F)cccc4F)CC3)ccc21,.,-6,.,.,-6
CC(C)(C)c1cc(C(=O)C[n+]2ccc(C(=O)NCCCO)cc2)cc(C(C)(C)C)c1O,-13%,-3,-6%,7%,-2
CCN1CCN(c2cc(C)c3cc(NC(=O)c4cccc(OC)c4)ccc3n2)CC1,?,31*,1%,2.1µM*,39*
COc1ccc(-c2[nH]ncc2CN2CCC(N3CCSCC3)CC2)c(F)c1,-5%,-3,0%,26%,-19
Cc1ccc(S(=O)(=O)NC(C)(C)CSc2nnc(Nc3ccccc3)s2)cc1,.,-3,-5%,12µM*,-19
Cc1cc(CNC(=O)C2CCC(=O)N(CCc3cccc(F)c3)C2)on1 (stereo not given),-2%,-1,-8%,13µM*,6
Cc1sc(NC(=O)/C=C/c2ccc3c(c2)OCO3)nc1-c1ccccc1,-12%,-1,?,28%,11
O=C(NCc1ccco1)c1ccc2c(=O)n(Cc3ccco3)c(SCC(=O)N3CCCC3)nc2c1,?,33*,6%,52%,39*
COc1cc(NC(=O)COC(=O)c2n[nH]c3ccccc23)c(C)cc1[N+](=O)[O-],21%,-3,9%,8%,2
Cc1ccc(N(CC(=O)NCCSc2nc3ccccc3s2)S(=O)(=O)c2ccccc2)c(C)c1,?,0,10%,?,-10
COc1ccc2nc(NC(=O)c3ccc4ncsc4c3)sc2c1,.,56*,20%,10%,70*
Cn1cc(CN2CCCC(C(=O)c3ccc(-c4ccccc4)c(F)c3)C2)cn1 (stereo not given),?,-3,1%,?,4
CC(c1nnnn1C1CCCCC1)N(Cc1ccccc1)Cc1cccnc1 (stereo not given),10µM*,-3,-44%,11%,-9
Cn1nnc2cc(C(=O)NC3CC3)ccc21,39%,6,2%,.,10
CNNC(=S)NCCC1=CCCCC1,13%,16*,-2%,30%,18
O=S1OCCN1c1ccccc1 (stereo not given),8%,-2,8%,-31%,-4
Cc1nc(NC(=O)CSc2ccccc2N)sc1C,28%,25*,-1%,73%,14
SMILES,Pf growth 48h,Cycloheximide cs,NS1 inh,Pf growth 96h,Shiga inhibitor
CC(=O)N1CCC(N(CCN2CCOCC2)C(=S)Nc2ccc(C)cc2C)CC1,36%,8,.,-2%,-13
O=C(c1ccc(F)cc1)N1CCN(c2ccc([N+](=O)[O-])c(N3CCCCC3)c2)CC1,-9%,-4,-17%,?,-13
O=c1c2cn[nH]c2[nH]c(=S)n1-c1cccc(Cl)c1,0%,-2,-7%,9%,1
O=S(=O)(c1ccccc1)N1CCc2ccccc2C1,6%,-2,-1%,-22%,37
COC(=O)C1=C(C)NC(C)=C(C(=O)OCCN(C)Cc2ccccc2)C1c1cccc([N+](=O)[O-])c1 (stereo not given),1.7µM*,-3,-26%,2.1µM*,-16
CC12CCC(C(=O)N3CCCCC3)(CC1=O)C2(C)C (stereo not given),25%,1,13%,-12%,-6
CC(C)c1ccc(C2C3=C(CC(c4ccco4)CC3=O)Nc3nc(C(F)(F)F)nn32)cc1 (stereo not given),.,9,.,.,-9
CSCC[C@H](N)C(=O)N[C@@H](CCCN=C(N)N)C(=O)N[C@@H](Cc1ccccc1)C(=O)N[C@@H](Cc1ccccc1)C(=O)N[C@H](C(=O)O)C(C)C,.,-9,.,.,-10
CC(=O)Nc1ccc(NC2=CC(=O)c3ccccc3C2=O)cc1,?,55*,1%,0.59µM*,111*
O=C(NCCOc1ccccc1)c1ccccc1NC(=O)C1CCCO1 (stereo not given),211%,41*,.,-36%,60
COc1cc(OC)c(OC)cc1/C=C/C(=O)c1ccc(NS(=O)(=O)c2ccc(C)cc2)cc1,9.3µM*,-3,?,13µM*,11
Cc1cc(C(F)F)nn1CC(=O)Nc1cc([N+](=O)[O-])ccc1F,7%,-4,18%,?,-2
Cc1nc(N2CCC(C(N)=O)CC2)c2c(-c3cccs3)csc2n1,-5%,-4,.,-19%,-27
CCOc1ccc(C(=O)CCCC(=O)c2ccc(OCC)cc2)cc1,57%,47*,-9%,?,.
COCCNC(=O)CN1C(=O)CSc2cc(S(=O)(=O)N3CCCCCC3)ccc21,.,.,21%,.,.
CC1C(=O)CCN(C(C)(C)C)C1C (stereo not given),?,-3,-3%,8.3µM*,-1
C/C=C/c1ccc(OCC(O)CN(C)Cc2ccc(SC)cc2)c(OC)c1 (stereo not given),.,-3,-3%,?,9
O=C1c2nc3cc(-c4ccco4)[nH]n3c(=O)c2CN1Cc1ccccc1,-17%,-1,15%,-8%,-9
Cc1nnc(SCc2nnc(-c3cccs3)o2)s1,37%,37*,.,39%,35
COc1ccc(CNc2ncnc3cc(OC)c(OC)cc23)cc1,4.1µM*,-5,1%,2.1µM*,-12
O=[N+]([O-])c1c2ccccc2cc2ccccc12,2.6µM*,.,.,?,.
O=C(Nc1nc2ccccc2[nH]1)C12CC3CC(CC(C3)C1)C2,?,40*,0%,.,63
Cc1ccc(-c2nnn(CCC(=O)NC(C)(C)C)n2)cc1,125%,32*,-7%,5%,52*
O=C(O)c1ccc(N=Cc2nc(-c3ccco3)oc2O)cc1,8%,0,.,?,-4
CCCCn1ccnc1C(=O)c1ccc(S(=O)(=O)N2CCCC2)cc1,-20%,-2,-5%,1%,22
SMILES,Pf growth 48h,Cycloheximide cs,NS1 inh,Pf growth 96h,Shiga inhibitor
O=C(C1COc2ccccc2O1)N1CCN(c2nc3c(F)cc(F)cc3s2)CC1 (stereo not given),3%,.,.,4%,.
N/C(=N\OC(=O)N1CCOCC1)c1ccc(Cl)cc1,9.3µM*,55*,-8%,?,53*
CCOc1ccc(NC(=O)CSc2nc3c(c(=O)n2C)SC(C)C3)cc1 (stereo not given),13µM*,-3,?,7.4µM*,-5
CCN(CC)S(=O)(=O)c1cccc(C(=O)N/N=C(\C)c2cccs2)c1,157%,31*,.,68%,74*
Cc1cc(C(=O)CCC(=O)N2CCN(c3ccccc3)CC2)c(C)s1,31%,.,.,15%,.
COc1ccc(N/C(=N/c2nc(C)cc(C)n2)NC(=O)Nc2ccc(Cl)c(Cl)c2)c(OC)c1,12µM*,-1,-1%,10µM*,-8

# Screening results: PubChem BioAssay, National Center for Advancing Translational Sciences (NCATS)
